Test results: the supplement of paper PMC12645437, “Orthogonal IMiD-Degron Pairs Induce Selective Protein Degradation in Cells” (ACS Chemical Biology, 2025)
Over roughly 8,300 sequences, “log2 fold change of degron read counts, EGFP-low vs EGFP+ sorted cells (limma voom), compound-induced degradation” has its median near -1.1; the highest 2% begin near 3.2. For the sample, the highest values were picked, then their nearest neighbours and some sequences at random.

Target: T1, CRBN, Q96SW2
T1 chain: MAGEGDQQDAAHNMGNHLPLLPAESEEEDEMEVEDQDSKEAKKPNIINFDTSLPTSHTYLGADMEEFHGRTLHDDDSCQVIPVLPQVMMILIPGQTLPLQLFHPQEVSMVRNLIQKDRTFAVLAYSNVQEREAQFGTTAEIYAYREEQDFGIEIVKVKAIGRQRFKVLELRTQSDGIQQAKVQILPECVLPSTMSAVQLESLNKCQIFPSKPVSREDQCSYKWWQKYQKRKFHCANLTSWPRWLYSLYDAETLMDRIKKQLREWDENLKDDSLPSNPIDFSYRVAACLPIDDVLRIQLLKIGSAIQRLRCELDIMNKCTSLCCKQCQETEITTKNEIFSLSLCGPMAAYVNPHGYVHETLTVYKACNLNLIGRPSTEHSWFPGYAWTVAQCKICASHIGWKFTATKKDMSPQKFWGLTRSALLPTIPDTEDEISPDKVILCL
Test: log2 fold change of degron read counts, EGFP-low vs EGFP+ sorted cells (limma voom), compound-induced degradation; higher = more compound-induced degradation of the degron-EGFP fusion; degrons are variants of IKZF1/3 zinc finger 2; compound dose not given here
Details: Jurkat, 18 h

[1] = compound: compound 19 (5-tert-butyl-thalidomide)
[2] = compound: compound 22 (5-morpholino-thalidomide)
[3] = compound: compound 33 (diphenyl IMiD analogue)
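Further: pooled lentiviral library of zinc finger degron-EGFP fusions in mCherry-positive Jurkat cells, FACS-sorted after compound exposure, with degron abundance counted by next-generation sequencing.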

Sequence	log2 fold change of degron read counts [1]	log2 fold change of degron read counts [2]	log2 fold change of degron read counts [3]	log2 fold change of degron read counts (compound: thalidomide)
FHCPICGHSFTQKGNLLRHIKL [46F_47H_49P_50I_52G_53H_54S_55F_67L_, Q9UKT9]	-2.13	-1.94	-1.36	-2.32
FDCNQCGRHFTQKGNLLRHIKL [46F_47D_49N_50Q_52G_53R_54H_55F_67L_, Q9UKT9]	-2.61	-2.91	-2.55	-2.64
FFCEQCGAIFTQKGNLLRHIKL [46F_47F_49E_50Q_52G_53A_54I_55F_67L_, Q9UKT9]	-0.0994	0.676	-1.15	-1.09
LGCNQCGFSCTQKGNLLRHIKL [46L_47G_49N_50Q_52G_53F_54S_55C_67L_, Q9UKT9]	-1.87	-2.27	-1.97	-1.71
FHCNQCGHDFTQKGNLLRHIKL [46F_47H_49N_50Q_52G_53H_54D_55F_67L_, Q9UKT9]	-2.36	-2.92	-3.64	-3.18
FRCPICGRKFTQKGNLLRHIKL [46F_47R_49P_50I_52G_53R_54K_55F_67L_, Q9UKT9]	-1.49	-0.504	0.233	0.803
FICNQCGRHFTQKGNLLRHIKL [46F_47I_49N_50Q_52G_53R_54H_55F_67L_, Q9UKT9]	-2.53	-2.91	-2.85	-2.39
FRCDQCGAQFTQKGNLLRHIKL [46F_47R_49D_50Q_52G_53A_54Q_55F_67L_, Q9UKT9]	-2.54	-2.73	-1.77	-2.38
FMCEQCGASFTQKGNLLRHIKL [46F_47M_49E_50Q_52G_53A_54S_55F_67L_, Q9UKT9]	-1.6	-1.45	1.54	-0.529
FWCNQCGRCFTQKGNLLRHIKL [46F_47W_49N_50Q_52G_53R_54C_55F_67L_, Q9UKT9]	-1.48	-2.02	-1.83	-1.5
LGCEICGFICTQKGNLLRHIKL [46L_47G_49E_50I_52G_53F_54I_55C_67L_, Q9UKT9]	0.761	-0.0429	-0.436	-0.337
FDCEICGARFTQKGNLLRHIKL [46F_47D_49E_50I_52G_53A_54R_55F_67L_, Q9UKT9]	3.3	1.74	0.651	2.27
FLCEICGARFTQKGNLLRHIKL [46F_47L_49E_50I_52G_53A_54R_55F_67L_, Q9UKT9]	0.574	-1.16	-0.0449	2.33
FQCEICGARFTQKGNLLRHIKL [46F_47Q_49E_50I_52G_53A_54R_55F_67L_, Q9UKT9]	0.106	2.1	1.34	3.7
FQCEICGAWFTQKGNLLRHIKL [46F_47Q_49E_50I_52G_53A_54W_55F_67L_, Q9UKT9]	-1.84	-0.947	0.615	2.26
FRCEICGARFTQKGNLLRHIKL [46F_47R_49E_50I_52G_53A_54R_55F_67L_, Q9UKT9]	-0.586	-0.873	-0.311	0.853
FACEICGARFTQKGNLLRHIKL [46F_47A_49E_50I_52G_53A_54R_55F_67L_, Q9UKT9]	3.84	2.89	-0.685	1.16
FHCEICGARFTQKGNLLRHIKL [46F_47H_49E_50I_52G_53A_54R_55F_67L_, Q9UKT9]	2.72	2.42	0.44	0.706
FVCEICGARFTQKGNLLRHIKL [46F_47V_49E_50I_52G_53A_54R_55F_67L_, Q9UKT9]	1.67	2.43	1.02	3.07
FMCEICGARFTQKGNLLRHIKL [46F_47M_49E_50I_52G_53A_54R_55F_67L_, Q9UKT9]	-0.0205	-0.359	1.34	1.5
FYCEICGARFTQKGNLLRHIKL [46F_47Y_49E_50I_52G_53A_54R_55F_67L_, Q9UKT9]	3.7	3.37	2.11	1.8
FICEICGARFTQKGNLLRHIKL [46F_47I_49E_50I_52G_53A_54R_55F_67L_, Q9UKT9]	0.817	2.66	1.57	3.04
FGCSVCGHIFTQKGNLLRHIKL [46F_47G_49S_50V_52G_53H_54I_55F_67L_, Q9UKT9]	-1.23	-2.7	-2.06	-1.9
LHCPICGFDCTQKGNLLRHIKL [46L_47H_49P_50I_52G_53F_54D_55C_67L_, Q9UKT9]	-1.62	-1.37	0.393	-0.313
FICNQCGREFTQKGNLLRHIKL [46F_47I_49N_50Q_52G_53R_54E_55F_67L_, Q9UKT9]	-2.93	-3.08	-3.08	-3.43
FQCEQCGACFTQKGNLLRHIKL [46F_47Q_49E_50Q_52G_53A_54C_55F_67L_, Q9UKT9]	-1.81	0.107	0.542	3.02
FCCPICGANFTQKGNLLRHIKL [46F_47C_49P_50I_52G_53A_54N_55F_67L_, Q9UKT9]	2.07	2.16	2.33	2.22
FMCEICGRGFTQKGNLLRHIKL [46F_47M_49E_50I_52G_53R_54G_55F_67L_, Q9UKT9]	-1.28	-1.8	-0.771	-1.76
